About 7,900 targets were measured; listed, in parts, are those with a hit and a random draw of the rest. About 0.6% of all pairs of compound and target were hits.
These targets were tested with CC(C)C[C@@H](C=O)NC(=O)[C@H](CC(C)C)NC(=O)[C@H](CC(C)C)NC(=O)OCc1ccccc1 (assay: log2 fold change, soluble protein after heating vs DMSO (PISA); higher = thermal stabilisation; K562 cells, 10 uM, 30 min; active = over 0.2 and 3.5 SD of the protein, either way, in both replicates (recomputed)).
Method in brief: (§1)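 Thermal stability values are relative to control samples and come from duplicates. They are expressed as log2 fold changes. For measurement, K562 cells (2×10^6 cells/mL) received 10 μM compound for 30 min, and aliquots were heated for 3 min over 48°C-58°C, pooled, and extracted at 4°C in PBS with 0.5% NP-40. Soluble protein, the supernatant after 21,000xg for 90 min, was quantified by TMTpro 16plex LC-MS/MS with equalised channel sums.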

Sequence of UniProt Q9UMY4 (Q9UMY4 whole entry, looked up): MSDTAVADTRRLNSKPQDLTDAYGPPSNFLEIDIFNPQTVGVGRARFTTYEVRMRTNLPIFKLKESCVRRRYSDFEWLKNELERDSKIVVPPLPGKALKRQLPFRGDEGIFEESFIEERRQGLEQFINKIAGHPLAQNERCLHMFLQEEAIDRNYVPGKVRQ
Sequence of UniProt P35270 (P35270 whole entry, looked up): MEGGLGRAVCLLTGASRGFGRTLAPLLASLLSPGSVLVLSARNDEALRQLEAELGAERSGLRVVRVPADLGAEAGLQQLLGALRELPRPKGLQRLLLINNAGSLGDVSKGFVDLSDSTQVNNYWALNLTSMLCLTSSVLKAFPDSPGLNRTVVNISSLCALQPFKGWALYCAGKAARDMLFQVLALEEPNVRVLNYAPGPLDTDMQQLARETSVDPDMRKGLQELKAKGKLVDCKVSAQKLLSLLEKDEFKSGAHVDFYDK
Sequence of UniProt P62318 (P62318 whole entry, looked up): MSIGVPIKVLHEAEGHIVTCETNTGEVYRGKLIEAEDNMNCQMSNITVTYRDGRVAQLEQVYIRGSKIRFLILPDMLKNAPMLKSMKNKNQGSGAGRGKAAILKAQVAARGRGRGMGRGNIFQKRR
Sequence of UniProt Q92544 (Q92544 whole entry, looked up): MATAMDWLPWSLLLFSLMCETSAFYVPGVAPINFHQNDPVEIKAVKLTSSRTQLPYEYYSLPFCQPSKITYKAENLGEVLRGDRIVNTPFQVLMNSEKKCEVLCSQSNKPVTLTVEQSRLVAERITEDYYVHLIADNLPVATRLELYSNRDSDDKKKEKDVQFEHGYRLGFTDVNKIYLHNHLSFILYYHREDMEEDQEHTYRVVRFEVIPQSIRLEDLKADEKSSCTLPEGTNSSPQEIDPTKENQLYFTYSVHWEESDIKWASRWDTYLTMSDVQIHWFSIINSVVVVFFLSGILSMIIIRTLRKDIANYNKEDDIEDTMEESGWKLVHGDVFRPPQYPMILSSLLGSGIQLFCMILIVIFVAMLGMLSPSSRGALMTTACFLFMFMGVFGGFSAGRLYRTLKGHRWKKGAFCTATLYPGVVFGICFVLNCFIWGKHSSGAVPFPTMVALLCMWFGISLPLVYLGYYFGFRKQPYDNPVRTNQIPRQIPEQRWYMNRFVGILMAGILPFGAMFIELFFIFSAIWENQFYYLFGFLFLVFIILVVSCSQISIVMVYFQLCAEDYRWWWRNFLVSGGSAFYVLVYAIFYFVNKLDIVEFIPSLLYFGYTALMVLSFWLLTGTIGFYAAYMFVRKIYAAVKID
Sequence of UniProt Q9UBP0 (Q9UBP0 whole entry, looked up): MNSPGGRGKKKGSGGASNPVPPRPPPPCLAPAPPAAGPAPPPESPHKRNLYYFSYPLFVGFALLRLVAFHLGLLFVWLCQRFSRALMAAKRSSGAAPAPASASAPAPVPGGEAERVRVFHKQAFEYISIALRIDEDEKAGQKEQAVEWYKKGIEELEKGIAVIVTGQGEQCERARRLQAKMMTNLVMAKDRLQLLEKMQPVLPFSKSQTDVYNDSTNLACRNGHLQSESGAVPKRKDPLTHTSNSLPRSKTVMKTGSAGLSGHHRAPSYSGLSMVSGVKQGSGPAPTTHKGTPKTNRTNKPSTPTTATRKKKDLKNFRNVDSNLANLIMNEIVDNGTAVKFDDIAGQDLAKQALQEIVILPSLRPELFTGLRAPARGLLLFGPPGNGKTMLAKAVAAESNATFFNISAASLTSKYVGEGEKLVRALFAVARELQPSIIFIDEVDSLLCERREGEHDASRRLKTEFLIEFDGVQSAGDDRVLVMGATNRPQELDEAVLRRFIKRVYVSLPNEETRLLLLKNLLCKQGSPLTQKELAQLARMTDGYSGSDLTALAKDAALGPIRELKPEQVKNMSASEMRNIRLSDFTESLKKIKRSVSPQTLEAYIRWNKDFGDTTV
Sequence of UniProt Q5JUR7 (Q5JUR7 whole entry, looked up): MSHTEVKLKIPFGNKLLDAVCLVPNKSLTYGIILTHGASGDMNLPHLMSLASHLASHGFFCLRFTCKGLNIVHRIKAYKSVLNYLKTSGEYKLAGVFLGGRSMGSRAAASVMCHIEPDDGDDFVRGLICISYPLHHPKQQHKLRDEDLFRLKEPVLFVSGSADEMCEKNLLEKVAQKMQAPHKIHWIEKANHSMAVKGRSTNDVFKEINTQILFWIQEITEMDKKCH
Sequence of UniProt Q9Y5L4 (Q9Y5L4 whole entry, looked up): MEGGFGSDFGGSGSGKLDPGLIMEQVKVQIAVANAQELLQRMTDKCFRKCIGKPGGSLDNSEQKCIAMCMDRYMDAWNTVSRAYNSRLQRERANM
Sequence of UniProt O60264 (O60264 whole entry, looked up): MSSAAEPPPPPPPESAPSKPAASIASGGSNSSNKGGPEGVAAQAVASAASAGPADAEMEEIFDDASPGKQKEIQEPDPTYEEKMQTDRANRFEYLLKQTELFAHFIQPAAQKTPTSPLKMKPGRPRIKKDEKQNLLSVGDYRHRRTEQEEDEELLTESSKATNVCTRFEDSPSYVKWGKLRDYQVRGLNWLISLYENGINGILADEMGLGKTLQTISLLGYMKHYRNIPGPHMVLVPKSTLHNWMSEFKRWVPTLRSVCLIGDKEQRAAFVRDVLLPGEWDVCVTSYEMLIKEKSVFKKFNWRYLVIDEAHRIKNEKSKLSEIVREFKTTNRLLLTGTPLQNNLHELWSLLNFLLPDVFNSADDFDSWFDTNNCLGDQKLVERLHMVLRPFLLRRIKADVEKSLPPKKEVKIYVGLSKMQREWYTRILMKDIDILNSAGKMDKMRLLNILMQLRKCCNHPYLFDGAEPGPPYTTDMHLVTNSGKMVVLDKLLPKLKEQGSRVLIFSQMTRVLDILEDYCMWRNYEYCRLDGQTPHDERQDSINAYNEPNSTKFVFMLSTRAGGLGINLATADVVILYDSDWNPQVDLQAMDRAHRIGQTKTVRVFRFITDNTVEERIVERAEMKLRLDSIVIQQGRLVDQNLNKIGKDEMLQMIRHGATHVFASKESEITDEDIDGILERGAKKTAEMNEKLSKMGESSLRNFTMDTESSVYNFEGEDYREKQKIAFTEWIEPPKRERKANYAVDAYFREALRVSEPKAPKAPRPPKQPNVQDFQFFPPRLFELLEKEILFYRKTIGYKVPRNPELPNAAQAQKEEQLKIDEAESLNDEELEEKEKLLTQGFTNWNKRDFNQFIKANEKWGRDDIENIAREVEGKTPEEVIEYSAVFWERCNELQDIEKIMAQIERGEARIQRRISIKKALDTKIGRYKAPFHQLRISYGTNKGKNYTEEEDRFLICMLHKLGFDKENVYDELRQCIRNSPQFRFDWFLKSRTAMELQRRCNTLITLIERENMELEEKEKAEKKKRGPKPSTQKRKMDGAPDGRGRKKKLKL
Sequence of UniProt Q9Y5X3 (Q9Y5X3 whole entry, looked up): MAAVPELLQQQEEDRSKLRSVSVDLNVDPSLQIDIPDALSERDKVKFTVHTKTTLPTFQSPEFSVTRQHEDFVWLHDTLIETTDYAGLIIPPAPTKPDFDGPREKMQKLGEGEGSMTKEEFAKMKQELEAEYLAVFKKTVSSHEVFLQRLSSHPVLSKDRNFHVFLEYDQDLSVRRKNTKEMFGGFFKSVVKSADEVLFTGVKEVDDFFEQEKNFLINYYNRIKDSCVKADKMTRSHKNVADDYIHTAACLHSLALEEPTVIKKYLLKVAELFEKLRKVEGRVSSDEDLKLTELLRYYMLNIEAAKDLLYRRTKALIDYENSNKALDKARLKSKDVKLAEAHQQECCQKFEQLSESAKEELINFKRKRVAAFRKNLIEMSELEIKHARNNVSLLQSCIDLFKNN
Sequence of UniProt Q9BTW9 (Q9BTW9 whole entry, looked up): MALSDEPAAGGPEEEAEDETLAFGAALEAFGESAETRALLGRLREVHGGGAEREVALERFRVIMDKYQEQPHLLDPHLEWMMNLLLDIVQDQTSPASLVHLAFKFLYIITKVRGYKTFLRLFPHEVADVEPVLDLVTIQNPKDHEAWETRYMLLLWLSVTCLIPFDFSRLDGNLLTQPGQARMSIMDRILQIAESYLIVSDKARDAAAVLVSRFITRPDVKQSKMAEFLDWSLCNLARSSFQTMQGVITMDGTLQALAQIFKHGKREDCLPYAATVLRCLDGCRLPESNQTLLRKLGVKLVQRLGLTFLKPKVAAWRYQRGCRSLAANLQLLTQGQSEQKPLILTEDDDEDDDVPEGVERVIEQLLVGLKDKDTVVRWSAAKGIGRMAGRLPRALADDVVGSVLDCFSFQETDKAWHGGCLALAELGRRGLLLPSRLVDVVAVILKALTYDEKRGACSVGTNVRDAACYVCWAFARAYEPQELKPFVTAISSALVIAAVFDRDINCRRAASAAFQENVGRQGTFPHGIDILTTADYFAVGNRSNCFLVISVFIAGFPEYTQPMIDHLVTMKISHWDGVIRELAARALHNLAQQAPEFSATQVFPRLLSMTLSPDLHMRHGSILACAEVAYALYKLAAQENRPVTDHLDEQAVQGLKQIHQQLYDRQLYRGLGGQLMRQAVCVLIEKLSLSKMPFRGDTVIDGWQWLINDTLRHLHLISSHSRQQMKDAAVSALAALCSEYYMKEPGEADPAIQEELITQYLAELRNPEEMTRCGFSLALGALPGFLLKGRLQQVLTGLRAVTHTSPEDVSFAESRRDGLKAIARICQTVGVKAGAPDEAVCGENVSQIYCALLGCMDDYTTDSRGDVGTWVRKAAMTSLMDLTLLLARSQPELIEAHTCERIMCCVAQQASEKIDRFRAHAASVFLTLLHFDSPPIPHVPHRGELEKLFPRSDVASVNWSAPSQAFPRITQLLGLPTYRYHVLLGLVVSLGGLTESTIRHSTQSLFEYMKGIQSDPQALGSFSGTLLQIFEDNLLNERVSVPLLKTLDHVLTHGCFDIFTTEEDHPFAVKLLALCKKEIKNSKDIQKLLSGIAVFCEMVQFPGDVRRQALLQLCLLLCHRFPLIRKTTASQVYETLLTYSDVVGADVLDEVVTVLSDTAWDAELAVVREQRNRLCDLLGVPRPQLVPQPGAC
Sequence of UniProt O00193 (O00193 whole entry, looked up): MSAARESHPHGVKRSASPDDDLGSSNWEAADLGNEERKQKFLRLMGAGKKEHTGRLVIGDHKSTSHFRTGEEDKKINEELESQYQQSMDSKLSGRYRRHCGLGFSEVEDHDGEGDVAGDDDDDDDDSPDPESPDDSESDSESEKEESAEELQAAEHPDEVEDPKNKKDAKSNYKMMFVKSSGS

log2 fold change, inactive:
TIMM13 (UniProt Q9Y5L4) -0.085
SLC25A38 (UniProt Q96DW6) -0.018
SMARCA5 (UniProt O60264) 0.084
TEX30 (UniProt Q5JUR7) 0.03
SMG1 (UniProt Q96Q15) -0.014
SNRPD3 (UniProt P62318) 0.017
SUPT5H (UniProt O00267) 0.013
SPAST (UniProt Q9UBP0) 0.013
TBCD (UniProt Q9BTW9) 0.01
SMAP (UniProt O00193) -0.018
SPR (UniProt P35270) -0.008
TAOK3 (UniProt Q9H2K8) 0.033
SP3 (UniProt Q02447) 0.054
STOM (UniProt P27105) 0.14
TJP1 (UniProt Q07157) 0.014
SLC30A10 (UniProt Q6XR72) -0.054
SPCS2 (UniProt Q15005) -0.058
TM9SF4 (UniProt Q92544) 0.029
STAT5B (UniProt P51692) 0.044
SRSF10 (UniProt O75494) 0.102
SNX12 isoform 1 (UniProt Q9UMY4) 0.03
TBC1D15 isoform 3 (UniProt Q8TC07) 0.012
SYMPK (UniProt Q92797) -0.061
TBC1D23 (UniProt Q9NUY8) 0.071
SMAP2 (UniProt Q8WU79) 0.137
SNX5 (UniProt Q9Y5X3) 0.005
SNX9 (UniProt Q9Y5X1) 0.029
SRPRB (UniProt Q9Y5M8) -0.051
TANGO6 (UniProt Q9C0B7) -0.068
TGFBRAP1 (UniProt Q8WUH2) -0.037
TANK (UniProt Q92844) 0.127
TBRG4 (UniProt Q969Z0) -0.038
TERF2IP (UniProt Q9NYB0) 0.058
STK25 (UniProt O00506) 0.066
SLC27A4 (UniProt Q6P1M0) -0.044
SMC5 (UniProt Q8IY18) 0.036
SLC30A7 (UniProt Q8NEW0) 0.011

Each target was assayed with CC(C)N(C[C@H]1O[C@@H](n2cnc3c(N)ncnc32)[C@H](O)[C@@H]1O)[C@H]1C[C@@H](CCc2nc3cc(C(C)(C)C)ccc3[nH]2)C1 [pinometostat] in the same assay as above.
Method in brief: as §1

log2 fold change, inactive:
TIMM13 (UniProt Q9Y5L4) -0.092
SLC25A38 (UniProt Q96DW6) -0.03
SMARCA5 (UniProt O60264) 0.068
TEX30 (UniProt Q5JUR7) 0.105
SMG1 (UniProt Q96Q15) -0.06
SNRPD3 (UniProt P62318) 0.027
SUPT5H (UniProt O00267) -0.017
SPAST (UniProt Q9UBP0) 0.002
TBCD (UniProt Q9BTW9) -0.061
SMAP (UniProt O00193) -0.049
SPR (UniProt P35270) -0.053
TAOK3 (UniProt Q9H2K8) 0.012
SP3 (UniProt Q02447) 0.026
STOM (UniProt P27105) 0.028
TJP1 (UniProt Q07157) 0.037
SLC30A10 (UniProt Q6XR72) -0.032
SPCS2 (UniProt Q15005) -0.062
TM9SF4 (UniProt Q92544) 0.016
STAT5B (UniProt P51692) -0.095
SRSF10 (UniProt O75494) 0.418
SNX12 isoform 1 (UniProt Q9UMY4) 0.032
TBC1D15 isoform 3 (UniProt Q8TC07) 0.056
SYMPK (UniProt Q92797) -0.115
TBC1D23 (UniProt Q9NUY8) -0.046
SMAP2 (UniProt Q8WU79) 0.015
SNX5 (UniProt Q9Y5X3) 0.027
SNX9 (UniProt Q9Y5X1) 0.04
SRPRB (UniProt Q9Y5M8) -0.026
TANGO6 (UniProt Q9C0B7) 0
TGFBRAP1 (UniProt Q8WUH2) 0.046
TANK (UniProt Q92844) -0.047
TBRG4 (UniProt Q969Z0) -0.014
TERF2IP (UniProt Q9NYB0) 0.024
STK25 (UniProt O00506) 0.034
SLC27A4 (UniProt Q6P1M0) 0.039
SMC5 (UniProt Q8IY18) 0.008
SLC30A7 (UniProt Q8NEW0) -0.007

From the supplement of paper PMC10849652
